Reference: PubChem BioAssay AID1159580 (chemical genetic matrix, 2015)
The whole screen tested about 5,500 compounds, of which about 2,000 (36%) were called active. Inconclusive results (about 18%) are left out. Cut-off read from the data, not from the text of the source: active = normalized growth mostly below about 0.91 (no sharp cut-off); inconclusive = no clear call, values can overlap the other calls; inactive = mostly above about 0.92. This is one part of the list.

Assay: chemical genetic growth profiling, strain panel (AID 1159580);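 note: tested at 20 µM; growth read once vehicle control cultures reached saturation at 30 °C; 1 = growth at the plate median or of vehicle wells; lower values mean less growth of the strain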
Details: S. cerevisiae deletion strains, growth OD

Measured: normalized growth

CC(=O)O[C@H]1CC[C@@]2(C)C(=CCC3C2CC[C@]2(C)C(=O)CCC32)C1 (some centres undefined)
active: locus YAL013W, strain DEP1, hits give low values 0.775 | locus YAL021C, strain ccr4, hits give low values 0.877 | locus YAL026C, strain drs2, hits give low values 0.6 | locus YBR021W, strain FUR4, hits give low values 0.833 | locus YCL029C, strain bik1, hits give low values 0.895 | locus YDL035C, strain GPR1, hits give low values 0.686 | locus YDL074C, strain BRE1, hits give low values 0.612 | locus YDR137W, strain rgp1, hits give low values 0.568 | locus YDR162C, strain NBP2, hits give low values 0.596 | locus YDR195W, strain ref2 1.3 [resistant] | locus YDR318W, strain mcm21, hits give low values 0.844 | locus YDR392W, strain spt3, hits give low values 0.43 | locus YDR502C, strain sam2, hits give low values 0.843 | locus YER155C, strain BEM2, hits give low values 0.752 | locus YER167W, strain BCK2, hits give low values 0.892 | locus YGL086W, strain mad1, hits give low values 0.884 | locus YGL248W, strain PDE1, hits give low values 0.721 | locus YGR135W, strain pre9, hits give low values 0.884 | locus YHR030C, strain SLT2, hits give low values 0.779 | locus YHR129C, strain ARP1, hits give low values 0.788 | locus YIL066C, strain RNR3, hits give low values 0.812 | locus YJL095W, strain BCK1, hits give low values 0.433 | locus YJL164C, strain tpk1, hits give low values 0.906
inactive: locus YAL030W, strain snc1, hits give low values 1.02 | locus YBL061C, strain skt5, hits give low values 1.02 | locus YBR009C, strain hhf1, hits give low values 0.908 | locus YBR023C, strain chs3, hits give low values 0.961 | locus YBR171W, strain sec66, hits give low values 1.02 | locus YBR229C, strain ROT2, hits give low values 1 | locus YBR231C, strain swc5, hits give low values 1.04 | locus YBR279W, strain paf1, hits give low values 0.975 | locus YCL011C, strain gbp2, hits give low values 0.912 | locus YCL016C, strain dcc1, hits give low values 0.917 | locus YCL069W, strain vba3, hits give low values 0.951 | locus YCR088W, strain abp1, hits give low values 1.05 | locus YDL005C, strain med2, hits give low values 1.02 | locus YDL040C, strain nat1, hits give low values 1.03 | locus YDL101C, strain DUN1, hits give low values 0.981 | locus YDL185W, strain tfp1, hits give low values 1.01 | locus YDL192W, strain arf1, hits give low values 1.01 | locus YDR001C, strain nth1, hits give low values 1.04 | locus YDR069C, strain doa4, hits give low values 1.02 | locus YDR101C, strain arx1, hits give low values 0.932 | locus YDR159W, strain sac3, hits give low values 1.01 | locus YDR297W, strain sur2, hits give low values 0.99 | locus YDR334W, strain swr1, hits give low values 1.06 | locus YDR335W, strain msn5, hits give low values 0.937 | locus YDR388W, hits give low values 1.02 | locus YEL003W, strain gim4, hits give low values 0.942 | locus YEL037C, strain rad23, hits give low values 0.994 | locus YEL061C, strain CIN8 (second series), hits give low values 1.02 | locus YEL061C, strain CIN8, hits give low values 0.928 | locus YER015W, strain faa2, hits give low values 0.948 | locus YER016W, strain bim1, hits give low values 1.02 | locus YER110C, hits give low values 1.03 | locus YER111C, strain swi4, hits give low values 1.03 | locus YER155C, strain BEM2 (second series), hits give low values 0.991 | locus YFR010W, strain ubp6, hits give low values 0.96 | locus YGL078C, strain dbp3, hits give low values 0.979 | locus YGL167C, strain pmr1, hits give low values 1.02 | locus YGL173C, strain kem1, hits give low values 1 | locus YGL227W, strain vid30, hits give low values 1.04 | locus YGL240W, strain doc1, hits give low values 1.02 | locus YGL253W, strain hxk2, hits give low values 0.939 | locus YGR229C, strain SMI1, hits give low values 0.813 | locus YGR252W, strain gcn5, hits give low values 0.81 | locus YHR013C, strain ard1, hits give low values 0.966 | locus YHR027C, strain rpn1, hits give low values 1.02 | locus YHR079C, strain IRE1 (second series), hits give low values 0.962 | locus YHR094C, strain hxt1, hits give low values 1.04 | locus YHR142W, strain chs7, hits give low values 0.877 | locus YHR200W, strain rpn10, hits give low values 0.961 | locus YIL073C, strain SPO22, hits give low values 0.679 | locus YIL125W, strain kgd1, hits give low values 1 | locus YIR030C, strain dcg1, hits give low values 1.02 | locus YJL092W, strain hpr5, hits give low values 1 | locus YJL095W, strain BCK1 (second series), hits give low values 1.01 | locus YJL115W, strain asf1, hits give low values 1.05 | locus YJL129C, strain trk1, hits give low values 0.939 | locus YJL134W, strain LCB3, hits give low values 1.02 | locus YJL154C, strain vps35, hits give low values 1.03 | locus YJL166W, strain qcr8, hits give low values 0.903 | locus YJL168C, strain set2, hits give low values 1.02 | locus YJL187C, strain SWE1 (second series), hits give low values 0.887
